Compounds with a hit are over-represented: about 1.4% of the library has one in this group of screens.
EPAC2 antag: qHTS for Antagonist of cAMP-regulated guanine nucleotide exchange factor 2 (EPAC2): primary screen; Rap guanine nucleotide exchange factor 4 (Homo sapiens), Q8WZA2; EPAC2 GEF exchange of Rap1B-BODIPY-GDP, fluorescence; Potency, µM (doses to about 114 µM), inactives show at the top dose activity, negative = inhibition, actives largely listed as inhibitors; 360,000 tested, 0.18% active; AID 720708, 2013; also: potency is read from the fitted curve at half-maximal effect; % is scaled to controls: 0 for no effect and ±100 for the full control effect; nearly all actives have a fitted effect of over 45% in size
KCNH2 3.1 inh: qHTS for Inhibitors of KCHN2 3.1: Mutant qHTS; 340,000 tested, 0.95% active; U2OS KCNH2 3.1, thallium flux FluxOr; active compounds read low; Potassium voltage-gated channel subfamily H member 2, brain isoform KCNH2 3.1 (human); activity change, % (tested at about 1.8 µM);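 active = maximum activity change below -70%; inconclusive = maximum activity change from -70% to -50%; inactive = maximum activity change above -50%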;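 also: thallium influx rate constant from kinetic fluorescence after stimulation buffer; % is scaled to controls: 0 for no effect and ±100 for the full control effect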
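Kinetic fluorescence (2 min after stimulation buffer) measures Tl+ influx through KCNH2 3.1 expressed by viral transduction in U2OS cells; the rate constant is normalized against DMSO controls serving as positive and negative references.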
hERG WT inh: qHTS for Inhibitors of KCHN2 3.1: Wildtype qHTS. Voltage-gated inwardly rectifying potassium channel KCNH2 (Homo sapiens), Q12809. U2OS, BacMam KCNH2, thallium flux FluxOr; active compounds read low. activity change, % at 1.84 µM. 340,000 tested, 0.37% active;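 active = maximum activity change below -70%; inconclusive = maximum activity change between -70% and -50%; inactive = maximum activity change above -50%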; also: % is scaled to controls: 0 for no effect and ±100 for the full control effect
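U2OS cells transduced with wild-type KCNH2 virus are loaded with FluxOr dye for 45 min, and thallium flux is measured in kinetic reads before and after stimulation buffer. Rate constants are normalized to DMSO controls.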
EPAC2 ag: qHTS for Agonist of cAMP-regulated guanine nucleotide exchange factor 4 (EPAC2): primary screen | Rap guanine nucleotide exchange factor 4 (Homo sapiens), Q8WZA2 | EPAC2 activation, biochemical qHTS; response scale: 100% = 6.5 mM cAMP response | Potency, µM (doses to about 154 µM), without a hit: top-dose activation, actives largely listed as activators | 360,000 tested, 0.079% active; also: potency is read from the fitted curve at half-maximal effect; nearly all actives have a fitted effect of over 50% in size
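Readout is BODIPY fluorescence (480 nm excitation, 540 nm emission), which falls as labeled GDP is exchanged off Rap1B. EPAC2 at 100 nM acted on 250 nM RAP1B-BODIPY-GDP with 50 uM GDP present.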
EPAC1 ag: qHTS for Agonist of cAMP-regulated guanine nucleotide exchange factor 3 (EPAC1): primary screen | Rap guanine nucleotide exchange factor 3 (Homo sapiens), O95398 | AID 720707, 2013 | Potency, µM (doses to about 154 µM), for inactives: top-dose activation, usual class: activators | EPAC1 agonist qHTS, biochemical assay; response scale: 100% = response to 6.5 mM cAMP | 360,000 tested, 0.073% active; also: potency is read from the fitted curve at half-maximal effect; nearly all actives have a fitted effect of over 60% in size
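Read-out is the fluorescence drop as BODIPY-GDP leaves Rap1B (480 nm excitation, 540 nm emission), recorded every 5 minutes over 30 minutes. Reactions held 100 nM EPAC1, 250 nM Rap1B–BODIPY-GDP and 50 uM GDP, with 6.5 mM cAMP setting full activation.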
EPAC1 antagonist: qHTS for Antagonist of cAMP-regulated guanine nucleotide exchange factor 3 (EPAC1): primary screen; Rap guanine nucleotide exchange factor 3 (Homo sapiens), O95398; EPAC1 GEF assay, Rap1b-BODIPY-GDP exchange fluorescence; Potency, µM (series often up to 115 µM), without a hit: at the top dose activity change, negative = inhibition, most hits filed as inhibitors; 360,000 tested, 0.14% active; AID 720709, 2013;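 also: potency is read from the fitted curve at half-maximal effect; plate controls were vehicle for no effect and positive control for full effect; nearly all actives have a fitted effect of over 50% in size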
* = called active by the depositor; ? = inconclusive; nt = no result given; ! = not confirmed by another sample. Unless noted, calls follow the shape of the dose curve; as a rule, active = well fitted curve in the direction sought with a large enough effect; inconclusive = small, poorly fitted or top-dose-only effect, or another doubt; inactive = no such curve, though single readings can be large; an effect the other way counts as inactive or inconclusive.

SMILES	EPAC2 antag	KCNH2 3.1 inh	hERG WT inh	EPAC2 ag	EPAC1 ag	EPAC1 antagonist
CC(C)C(NC(=O)c1ccccc1)C(=O)N1CCN(C/C=C/c2ccccc2)CC1 (stereo not given)	-5%	-8	6	-2%	4%	8%
CC(=O)NC(c1ccccc1)c1c(O)ccc2ccccc12 (stereo not given)	40µM*	-8	0	1%	4%	-4%
CC(C)(C)c1ccc(OCCC(=O)OCC(=O)Nc2ccc(N3CCOCC3)cc2)cc1	-2%	29	1	-15%	71µM*	-17%
COc1cccc(CC2(CO)CCCN(Cc3cn[nH]c3-c3ccc(F)cc3)C2)c1 (stereo not given)	18%	9	14	14%	2%	0%
COc1cc2ccccc2cc1C(=O)NC(=S)Nc1cccc(C(=O)O)c1	13%	-22	?	10%	?	45µM*
CCC(C)Sc1cc(-c2nc3ccccn3c2NC2CCCCC2)ccc1OC (stereo not given)	-18%	-149*	3	3%	-9%	-19%
CCC(C)Sc1ccc(-c2nc3ccc(C)cn3c2NCc2ccccc2)cc1OC (stereo not given)	-18%	-47	0	9%	-1%	-27%
CC1=Nc2ccc(C)cc2/C1=C/c1c(N)n2c(S(=O)(=O)C(C)C)nsc2nc1=O	-5%	-9	-3	-11%	-22%	50µM*
c1ccc(-c2nc3ccccc3c3nc4ccccc4n23)cc1	-6%	-3	-12	5%	9%	-9%
Cn1c(=O)n(C)c2cc([N+](=O)[O-])c(N3CCN(C(=O)c4ccccc4Cl)CC3)cc21	8%	-14	-1	2%	-6%	4%
CCN1C(=O)C(CC(=O)Nc2ccc(OC)cc2)N(CCc2ccc(F)cc2)C1=S (stereo not given)	-4%	13	-13	14%	5%	-4%
C[C@]12CC[C@@H]3c4ccc(OS(=O)(=O)O)cc4CC[C@H]3[C@@H]1CCC2=O	5%	4	3	10%	-23%	22µM*!
COc1ccc(NC(=O)NNC(=O)C(C)Oc2ccc(C(C)C)cc2)c(OC)c1 (stereo not given)	-2%	-12	-14	3%	-6%	20%
O=C(Nc1ccc(CN2CCCCC2)cc1)Nc1ccc(Br)cc1Cl	-16%	-110*	?	8%	6%	0%
CC(=O)N1CCC(C(=O)N2c3ccccc3N=C(c3ccc4c(c3)OCO4)C2C(=O)Nc2c(C)cccc2C)CC1 (stereo not given)	3%	nt	nt	1%	4%	-20%
CCCN1CCC(=O)N([C@H](CSc2ccc(C)cc2)c2ccccc2)CC1	-8%	nt	nt	7%	2%	-3%
CCOc1ccc(CN(C)CC(=O)NCc2ccccc2)cc1	0%	-87*	0	1%	-4%	14%
CN(C)CCNC(=O)c1cc2c(s1)-c1ccc(Cl)cc1SC2	-11%	-81*	-113*	5%	4%	-24%
COC(=O)CN(C)C(=O)c1ccc(OC2CCN(S(=O)(=O)N(C)C)CC2)cc1	5%	-2	-3	-10%	-3%	-27%
COc1ccc(NC(=O)N2CCCC2C(=O)NCc2cccs2)cc1 (stereo not given)	-6%	-7	4	11%	6%	3%
O=C(O)C1Nc2c(O)cc(Cl)c([N+](=O)[O-])c2C2C=CCC12 (stereo not given)	-17%	2	0	15%	15%	13µM*
O=C(N/N=C/c1cccnc1)c1cc(-c2ccccc2OCc2ccccc2)n[nH]1	-3%	-42	0	16%	12%	50µM*
O=c1[nH]c(=S)[nH]c2c1C(c1ccc(Br)cc1)c1c([nH]c(=S)[nH]c1=O)O2	1%	-10	2	3%	-7%	35µM*
COC(=O)c1ccc(C(=O)Nc2ccc3c(c2)C(=O)NC3=O)cc1	-13%	-96*	12	14%	2%	-15%
COc1ccc(NC(=O)CN2CCN(CC(=O)Nc3ccc(OC)cc3)CC2)cc1	3%	-108*	-92*	3%	3%	-7%
SMILES	EPAC2 antag	KCNH2 3.1 inh	hERG WT inh	EPAC2 ag	EPAC1 ag	EPAC1 antagonist
CC(C)N(CCNS(=O)(=O)c1ccc(Cl)cc1)C(C)C	21%	-9	1	10%	-11%	4%
COc1ccc(-c2cc(-c3nc4ccccn4c3NCc3ccccc3)ccc2OC)cc1	2%	-101*	-99*	17%	-20%	-16%
COc1ccc(N=Cc2c(O)n(-c3cccc(C)n3)c(=O)c3ccccc23)c(OC)c1	119%	4	4	100µM*	9%	10%
CCc1ccc2[nH]c(=O)c(CN(Cc3nnnn3C3CCCC3)C3CCCCC3)cc2c1	-1%	-189*	-10	13%	15%	-7%
COc1ccc([C@H]2CC(=O)C=C(c3cccc(Br)c3)C2)cc1	-15%	-11	-12	2%	1%	-17%
CC(C)(C)[C@H]1CCC(=O)N([C@H](CSc2ccccc2)Cc2ccccc2)CC1	-8%	-5	-4	-3%	-16%	-6%
Cn1c(CCN2CCCCC2)nc2cc(NS(=O)(=O)c3ccc(F)cc3)ccc21	-2%	-89*	-45	7%	5%	-4%
Cc1cc(C)c(Nc2cc(S(=O)(=O)O)c(N)c3c2C(=O)c2ccccc2C3=O)c(C)c1	?	-16	0	-4%	-21%	50µM*
O=C1CCN(CCc2ccccc2)CCN1[C@H](CSc1ccccc1)c1ccccc1	-5%	-101*	-134*	4%	4%	-4%
COc1ccc(NC(C)=O)cc1S(=O)(=O)Nc1ccc(OCc2ccccc2)cc1	-14%	5	11	12%	14%	-14%
COc1ccc(C2=NS(=O)(=O)N(C)C(C(=O)N3CCC(C)CC3)=C2)cc1	4%	-113*	1	7%	-8%	-1%

From PubChem
